# Hit rate of the full screen: of about 69,000 compounds, about 1,000 (1.4%) showed an effect of 50% or more. For the sample, strong results were picked, then their nearest neighbours and some compounds at random.
# System: Leishmania donovani
# Experiment: Leishmania intramacrophage assay
# Format: functional, organism-based
# Set-up: scale not given: in the data most compounds retested in dose-response had high values
smiles,measurement,setting,value
CN1CCC(c2nnc3ccc(C(=O)NC4CCCC4)cn23)C1.O=C(O)C(F)(F)F (centres undefined),Percent Effect,"30.3 µM, […]",23.32%
Fc1ccc2[nH]c(C3CCCN3CCc3ccccn3)nc2c1 (centres undefined),Percent Effect,"30 µM, 30.03 µM",50.9%
O=C(CN1CCCC1c1nc2cc(F)ccc2[nH]1)NCc1ccccn1 (centres undefined),Percent Effect,"30.3 µM, […]",34.7%
Fc1ccc2[nH]c(C3CCCN3CCCn3cccn3)nc2c1 (centres undefined),Percent Effect,"30.3 µM, […]",2.015%
Cc1ccc(C(=O)N2C[C@@H]3COC[C@]3(COc3cccnc3)C2)cn1,Percent Effect,"30 µM, 30.03 µM",15.47%
CC1CN(CC(=O)Nc2ccncc2)CCN1c1nccs1 (centres undefined),Percent Effect,30 µM,51.62%
CC1CN(CC(=O)Nc2nncs2)CCN1c1nccs1 (centres undefined),Percent Effect,"30 µM, 30.03 µM",5.617%
CC1CN(CC(=O)Nc2cccnc2)CCN1c1nccs1 (centres undefined),Percent Effect,"30 µM, 30.03 µM",19.22%
Cc1nc(CN(C)Cc2csc(-c3cccs3)n2)co1,Percent Effect,"30.3 µM, […]",17.38%
CN(Cc1csc(-c2cccs2)n1)Cc1ncccc1C(=O)O,Percent Effect,"30.3 µM, […]",21.95%
CN(Cc1csc(-c2cccs2)n1)Cc1cccnc1N,Percent Effect,"30.3 µM, […]",54.27%
Cc1cc(C)nc(N2CCC(c3cccc(CCC(=O)O)n3)CC2)n1,Percent Effect,"30.3 µM, […]",-9.293%
COc1ccc(CN2CCc3ncnc(C4CCOC4)c3CC2)cc1.O=C(O)C(F)(F)F (centres undefined),Percent Effect,"30 µM, 30.03 µM",20.96%
CCOCc1ccccc1NC(=O)NC1CCN(C2CCCC2)C1 (centres undefined),Percent Effect,"30.3 µM, […]",-2.945%
CN(C)c1ncc(CN2CCOC(C(=O)Nc3ccccc3)C2)cn1 (centres undefined),Percent Effect,"30 µM, 30.03 µM",-7.564%
Cc1cc(C)c(CNC(=O)N2CCCC2c2cccn2C)c(=O)[nH]1 (centres undefined),Percent Effect,"30 µM, 30.03 µM",13.7%
C[C@@H](CO)NC(=O)c1ccc2nc(NS(C)(=O)=O)sc2c1,Percent Effect,"30.3 µM, […]",55.63%
CC(CO)NC(=O)c1ccc2[nH]/c(=N\S(C)(=O)=O)sc2c1 (centres undefined),Percent Effect,"30.3 µM, […]",-35.22%
CSCC[C@@H](CO)NC(=O)c1ccc2nc(NS(C)(=O)=O)sc2c1,Percent Effect,"30.3 µM, […]",-13.25%
CC(C)c1nn(C)c(N(C)C)c1CNC1CCCOc2ccccc21 (centres undefined),Percent Effect,"30.3 µM, […]",11.28%
Cc1c(C(=O)N2CCOCC2)n(C)c2ccc(Cl)cc12.Cl,Percent Effect,"30.3 µM, […]",19.33%
Cc1c(C(=O)N2CCN(C)CC2)n(C)c2ccc(Cl)cc12,Percent Effect,"30.3 µM, […]",11.88%
Cc1c(C(=O)N2CCC(N3CCCCC3)CC2)n(C)c2ccc(Cl)cc12,Percent Effect,"30.3 µM, […]",83.29%
Cc1nc(C(=O)N(C)CC2CCCO2)nn1-c1ccccc1C(C)C (centres undefined),Percent Effect,"30.3 µM, […]",0.9975%
Cc1cccc(=O)n1CCCNc1ncnc2c1CCNCC2,Percent Effect,"30.3 µM, […]",9.317%
Cn1ccnc1CN1CCC(F)(F)C2(CCN(c3cccnc3)C2)C1.O=C(O)C(F)(F)F.O=C(O)C(F)(F)F (centres undefined),Percent Effect,"30.3 µM, […]",69.63%
COc1cccc(OC)c1C(=O)N1C[C@@H](CN(C)C)[C@@H](CO)C1,Percent Effect,"30.3 µM, […]",-22.82%
FC(F)(F)COc1cccc(-c2nc3c([nH]2)CCNC3)c1,Percent Effect,"30.3 µM, […]",27.16%
CS(=O)(=O)N1CCC[C@]2(C[C@@H](Oc3ncccc3F)CO2)C1.O=C(O)C(F)(F)F,Percent Effect,"30 µM, 30.03 µM",22.25%
CN1[C@H]2CC[C@@H]1CN(C(=O)c1ccc(-c3ccccc3)[nH]1)CC2,Percent Effect,"30.3 µM, […]",78.84%
CCNC(=O)NC(C)c1nc(-c2ccc(Br)cc2)no1 (centres undefined),Percent Effect,"30.3 µM, […]",26.95%
Cc1nn(C)c(C)c1CN1CCCC1c1nccc(CN(C)C)n1 (centres undefined),Percent Effect,"30.3 µM, […]",3.97%
Cc1[nH]c2ccccc2c1CCNc1ncnc2c1CCNCC2,Percent Effect,"30.3 µM, […]",16.03%
COCCCNC(=O)Cc1nc(-c2ccncc2)n[nH]1,Percent Effect,"30.3 µM, […]",-25.69%
Cc1ccc(C2CCCN2S(=O)(=O)N(C)Cc2cnn(C)c2)o1 (centres undefined),Percent Effect,"30.3 µM, […]",-0.6676%
CC(=O)N1CCC2(CC1)CN(C(=O)[C@@H]1CSCN1)c1ccc(Cl)cc12.O=C(O)C(F)(F)F,Percent Effect,"30.3 µM, […]",42.29%
CC(Nc1ncnc2c1CCNCC2)c1nc2c(s1)CCCC2 (centres undefined),Percent Effect,"30.3 µM, […]",11.97%
COCc1ncc(CN2CC[C@@](C)(O)[C@@H](Cc3ccccc3)C2)cn1,Percent Effect,"30.3 µM, […]",11.16%
CCCOc1cccc(-c2nc3c([nH]2)CCNC3)c1,Percent Effect,"30.3 µM, […]",25.72%
CN(C)c1ncc(-c2cc(C(=O)N3CCCC3)n(CC3CC3)c2)cn1,Percent Effect,"30.3 µM, […]",-11.64%
CCOC1(C)C(=O)c2ccccc2N1Nc1ccccc1C(=O)CC (centres undefined),Percent Effect,"30.3 µM, […]",19.56%
CC(=O)Nc1nc(CNc2ccccc2CCC(F)(F)F)cs1,Percent Effect,"30.3 µM, […]",-4.538%
CS(=O)(=O)N1CCC2(CC1)CC(NCc1ccco1)c1ccccc12.O=C(O)C(F)(F)F (centres undefined),Percent Effect,"30.3 µM, […]",16.74%
Cn1cncc1CN1CCCC1c1cncc(Oc2ccc(Cl)cc2)n1 (centres undefined),Percent Effect,"30.3 µM, […]",60.52%
Cc1cncc(C(=O)N2CCC3(CC2)NC(=O)CC3c2ccccc2)c1.O=C(O)C(F)(F)F (centres undefined),Percent Effect,"30.3 µM, […]",4.194%
Clc1ccccc1-c1cc(CNc2ncnc3c2CCNCC3)no1,Percent Effect,"30.3 µM, […]",94.85%
O=C1CC[C@H](C(=O)N(Cc2cccc(Br)c2)C2CC2)N1,Percent Effect,"30.3 µM, […]",50.36%
CS(=O)(=O)NCc1cn2c(n1)CN(Cc1cccnc1)CC2.O=C(O)C(F)(F)F.O=C(O)C(F)(F)F,Percent Effect,"30.3 µM, […]",33.92%
c1ccc(Oc2cccc(OC34CCCN(CC3)C4)c2)cc1 (centres undefined),Percent Effect,"30.3 µM, […]",65.6%
CN1CCCN(C(=O)c2csc(-c3ccc(C(F)(F)F)cc3)n2)CC1,Percent Effect,"30.3 µM, […]",-34.88%
CCc1nc(C2CCCN2CCC(=O)N2CCc3ccccc32)no1 (centres undefined),Percent Effect,30 µM,-5.363%
Cc1cc(C(=O)Nc2nnn[nH]2)ccc1I,Percent Effect,"30.3 µM, […]",2.496%
O=C(O)C(F)(F)F.O=C(O)C(F)(F)F.O=C(O)C(F)(F)F.c1cncc(COCc2cncc3c2CCN(Cc2ccoc2)C3)c1,Percent Effect,"30.3 µM, […]",3.293%
Cc1cc(C(=O)N2CCc3nc(N4CCCC4)nc(C)c3CC2)c(C)o1,Percent Effect,"30.3 µM, […]",44.41%
Cc1nc(N2CCCC2)nc2c1CCN(C(=O)N1CCCC1)CC2,Percent Effect,"30.3 µM, […]",-2.559%
Cc1nc(N2CCCC2)nc2c1CCN(C(=O)c1ccoc1C)CC2,Percent Effect,"30.3 µM, […]",54.38%
CCn1ccc(C(=O)N2CCCC2(C)c2nc(C)cc(N(C)C)n2)n1 (centres undefined),Percent Effect,"30.3 µM, […]",26.06%
CC(C)CNC(=O)C(C)N1CCN(C2CCN(C(C)C)CC2)CC1 (centres undefined),Percent Effect,"30.3 µM, […]",19.26%
CCN(CC)C(=O)CN1CCC(c2nc(C)c3c(n2)N(C)CCC3)CC1,Percent Effect,"30.3 µM, […]",-13.08%
CCN(CC)C(=O)CN1CCCC(c2nc(C)c3c(n2)N(C)CCC3)C1 (centres undefined),Percent Effect,"30.3 µM, […]",94.66%
CCC(=O)N1CCC(c2nc(C)c3c(n2)N(C)CCC3)CC1,Percent Effect,"30.3 µM, […]",31.8%
CS(=O)(=O)NC1CCCN(C(=O)Nc2cccnc2)C1 (centres undefined),Percent Effect,30 µM,-4.572%
CS(=O)(=O)NCC1CCCN(C(=O)Nc2cccnc2N2CCCC2)C1 (centres undefined),Percent Effect,"30 µM, 30.03 µM",4.026%
CS(=O)(=O)NC1CCCN(C(=O)Nc2cccnc2N2CCCC2)C1 (centres undefined),Percent Effect,"30.3 µM, […]",64.13%

# Source: ChEMBL document CHEMBL3988442, “University of Dundee, Small-Polar-MMV Screening Library” (2021)
